Over roughly 68,000 sequences, “fluorescence intensity (a.u.)” has its median near 9,100; the highest 2% begin near 16,000. What follows is part of a selection rich in the highest values, with near analogues and random picks from the rest.

Sequence of OsWRKY34 (Q0JBA9 entry or part of it): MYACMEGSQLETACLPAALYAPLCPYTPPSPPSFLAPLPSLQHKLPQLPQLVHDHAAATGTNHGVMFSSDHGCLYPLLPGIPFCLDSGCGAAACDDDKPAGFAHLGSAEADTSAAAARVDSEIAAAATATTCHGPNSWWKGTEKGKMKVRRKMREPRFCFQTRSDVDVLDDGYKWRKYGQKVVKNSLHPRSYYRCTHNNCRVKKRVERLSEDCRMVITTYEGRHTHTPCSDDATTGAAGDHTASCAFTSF

The assay concerns the target OsWRKY34 (Oryza sativa, UniProt Q0JBA9 1-250). Kind of assay: protein-binding microarray (RPBM); PBS, 2% BSA, 51.3 ng/ul salmon testes DNA, 50 uM zinc acetate, 200 nM TF, 25 C, 1 h; high values mean tight binding. Particulars: protein: recombinant; tags: N-terminal polyhistidine and DsRed monomer fusion (pET32a); label: CyDye5-dUTP incorporated in the synthesized complementary strand; 3' TTTTT single-stranded linker to array surface; dsDNA, one strand shown. The essentials: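 Transcription factors were each fused at the N-terminus to a polyhistidine tag plus DsRed and expressed in E. coli BL21-CodonPlus before Ni–NTA purification. Binding to a double-stranded custom Agilent array was carried out with 200 nM protein at 25 °C for 1 h in PBS, 2% BSA, salmon testes DNA and 50 µM zinc acetate. The binding signal is per-feature fluorescence intensity, in arbitrary units, on an Axon 4000B scanner.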
Take “AATATGTACTACTTCCGTTTCAGGTTATAAGACTTTCTAGCGGAGTCACCTAGTGCAG”: the binding signal is 8400 fluorescence intensity (a.u.). As for “CGTAGTAATGTCTGAATTCACCGCCTTAATCCTGTCACGACGGAGTCACCTAGTGCAG”, the binding signal is 8450 fluorescence intensity (a.u.). For the sequence “TTTTTCTTTTCTCGCGTACAGCTGGACGCTTCGTTTGCTTCGGAGTCACCTAGTGCAG”, the binding signal was 11100 fluorescence intensity (a.u.). With “CCCATCAACCGCCAAAGACTTCCCGCGCGCGTCTACATATCGGAGTCACCTAGTGCAG”, the binding signal was 8450 fluorescence intensity (a.u.). To “ACCGTCCTCCTCGTCACCCACCAGCTCGACTTCCTCCGCACGGAGTCACCTAGTGCAG” belongs 8200 fluorescence intensity (a.u.). The same measure for “GTCAACGATCCGGCGTCTGTTCCACTTCTACCCTCCCATCCGGAGTCACCTAGTGCAG”: 8250 fluorescence intensity (a.u.); for “TTTCTCATATGTTTGACCATTCGTCTTATTAAAAAAATTTCGGAGTCACCTAGTGCAG”: 8930 fluorescence intensity (a.u.). As to “CCCTTTACTTGATTTTCTGCTGGTTGGTTTATCTTTTATTCGGAGTCACCTAGTGCAG”, the binding signal is 19600 fluorescence intensity (a.u.). As for “TACTGGTTCTACTTGATCTTATTTATCTTTTTATTCTATTCGGAGTCACCTAGTGCAG”, the binding signal is 10100 fluorescence intensity (a.u.). To “ACCATCTCTCTCTCTCTCTCTGCATGCATATCTTCTCCTCCGGAGTCACCTAGTGCAG” belongs 14300 fluorescence intensity (a.u.); to “TCTGCATGATTCCTTGGTTTCTTTTTTTACACATTTACTTCGGAGTCACCTAGTGCAG”, 10500 fluorescence intensity (a.u.); to “CATATGTTTGACCATTCGTCTTATTCAAAAATTTTATTCACGGAGTCACCTAGTGCAG”, 9660 fluorescence intensity (a.u.).

With “ATTTAGAGTTGACTTTGGTTTATTTTTCATTGAAGTTTATCGGAGTCACCTAGTGCAG”, the binding signal was 9450 fluorescence intensity (a.u.). For the sequence “ATTTTACTCTTTTGACTATATTGGTTCGGTTGAAGTTTTACGGAGTCACCTAGTGCAG”, the binding signal is 23100 fluorescence intensity (a.u.). “CTGTTGACTTTTTCTTATATGTTTGACCATTCGTCTTATTCGGAGTCACCTAGTGCAG”: the binding signal was 24600 fluorescence intensity (a.u.).

With “CATCTGTCTCTGGATCTCTGCATATCTCCTCTTCTGTGATCGGAGTCACCTAGTGCAG”, the binding signal is 17200 fluorescence intensity (a.u.). Regarding “CTGGATCTCCTCTCTCTCTCTCTCTCTCTGTCCTTCTTCTCGGAGTCACCTAGTGCAG”, the binding signal is 10800 fluorescence intensity (a.u.).

“ATACTCTTGGTTTATCTTTGATTTTGTATATCTTTTTATTCGGAGTCACCTAGTGCAG”: the binding signal was 9720 fluorescence intensity (a.u.).

With “TCTGCTTCACTGTATTTTTGTCCAACAATTCCATGACATGCGGAGTCACCTAGTGCAG”, the binding signal was 8550 fluorescence intensity (a.u.).

With “TTTAGATTTATTTTTTGTGACATAGGGAGTACTTTTTTTTCGGAGTCACCTAGTGCAG”, the binding signal is 9200 fluorescence intensity (a.u.). With “TTGTTGCAGCCTCGCAGTAAGATTCCTTGTTTTTCTTAGCCGGAGTCACCTAGTGCAG”, the binding signal is 8620 fluorescence intensity (a.u.). On to “TCAAACCTCGCGACTTCTTCTTCCACCTCTCGCTCCGGGCCGGAGTCACCTAGTGCAG”, for which the binding signal is 11800 fluorescence intensity (a.u.). In the case of “GGCCTCACTATCGTCGACTCCTCCACTCCGGGGACTGCCGCGGAGTCACCTAGTGCAG”, the binding signal was 10000 fluorescence intensity (a.u.).

With “GCGTTACATACATCCTTATTATGTTGTTCATGTTTATAAACGGAGTCACCTAGTGCAG”, the binding signal is 8240 fluorescence intensity (a.u.). Turning to “CGAACCAAGACAAGAAAATAGAACCATCCTATCTATCAGGCGGAGTCACCTAGTGCAG”, the binding signal is 11500 fluorescence intensity (a.u.). As to “CTTCTTCGATCTCCGGCAATCGCTCCATCGATCGGCGCTTCGGAGTCACCTAGTGCAG”, the binding signal was 8370 fluorescence intensity (a.u.).

Regarding “ATGGGGTATTTAGGATGGGCAATATTTTGGTAGTGAGGAGCGGAGTCACCTAGTGCAG”, the binding signal is 9430 fluorescence intensity (a.u.). As for “ATTTTATCACCCTGCTTAGAGTTTCGCCCGGAGCCATGAACGGAGTCACCTAGTGCAG”, the binding signal was 10700 fluorescence intensity (a.u.).

On to “CGTTTTTGTGTCTTTCATTTGAGGAGGAACTGCGATTCTTCGGAGTCACCTAGTGCAG”, for which the binding signal is 9400 fluorescence intensity (a.u.). For “TCTCGGCTCGCAATGCTTTTTGGAGTTTTGTTTCTCTCCCCGGAGTCACCTAGTGCAG”, the binding signal is 10200 fluorescence intensity (a.u.). Take “AGTGTTAATCTTACTCCTTGTTGTATATTGCTAAGTTTTTCGGAGTCACCTAGTGCAG”: the binding signal was 12900 fluorescence intensity (a.u.). For “GAAATGTCAAATATTTGTTAAAAAGTCAACGGCGTCATACCGGAGTCACCTAGTGCAG”, the binding signal is 11900 fluorescence intensity (a.u.). Take “TGACGACGCCATTGACTTTTGAACACATGTTTGACCATTCCGGAGTCACCTAGTGCAG”: the binding signal is 15900 fluorescence intensity (a.u.). Take “TGATTTGCGCGAGGGTTTGGTTTGGTTTGGTTTGAGTCGACGGAGTCACCTAGTGCAG”: the binding signal is 19200 fluorescence intensity (a.u.).

As to “TATATATACACACACACACAAACACACACACACACACACACGGAGTCACCTAGTGCAG”, the binding signal was 8720 fluorescence intensity (a.u.). As for “GATTTTGACTTTTTACTTGCACTGTTTGACCATTCATATTCGGAGTCACCTAGTGCAG”, the binding signal is 16300 fluorescence intensity (a.u.). Take “TCTTCTTCTTGTTGTTCTTGTTCTTTCTTCTTCCCCTTTTCGGAGTCACCTAGTGCAG”: the binding signal was 18800 fluorescence intensity (a.u.).

“TCGCTTTTTACTTTTTATTTTTTTACACATCCGACTCAAACGGAGTCACCTAGTGCAG”: the binding signal is 8260 fluorescence intensity (a.u.). As to “GGGACCTAGGATGAACTTATTCCTTTCTGTTTCAACCATACGGAGTCACCTAGTGCAG”, the binding signal is 8370 fluorescence intensity (a.u.). In the case of “CTCTATTCGTTTTTCATATTATAAGTCGTTTGACGTTTTTCGGAGTCACCTAGTGCAG”, the binding signal was 9170 fluorescence intensity (a.u.).

On to “TGAGTCTTCACAATCCCATGTCACATGATCATGTGATCTTCGGAGTCACCTAGTGCAG”, for which the binding signal is 9860 fluorescence intensity (a.u.). The same measure for “CACATATTGATCTATTCTACTAAATTTTTTTTATGACTTTCGGAGTCACCTAGTGCAG”: 8630 fluorescence intensity (a.u.).

Values taken from paper PMC7819943, “Rice protein-binding microarrays: a tool to detect cis-acting elements near promoter regions in rice”.
